From PubChem BioAssay (NCATS)
Results filed as inconclusive are left out. Activity calls are given as the source filed them. Unless noted, calls follow the shape of the dose curve; as a rule, active = well fitted curve in either direction with a large enough effect (not every such curve was filed as active); inconclusive = small, poorly fitted or top-dose-only effect, or another doubt; inactive = flat fitted curve, though single readings scatter.

Key:
[1] = AP1 Signaling Pathway (AID 357); settings: ME-180 AP-1-bla reporter, EGF-induced, beta-lactamase ratio, 5 h; at 7.69 µM (top of the series) unless noted; also: % is scaled to controls: 0 for no effect and ±100 for the full control effect
How it was run: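 AP-1-bla ME-180 cells with beta-lactamase reporter under AP-1 response element, stimulated with EC50 EGF; compounds titrated, 5 hours at 37 degrees Celsius. CCF4 read at 460/530 nm ratio; positive and negative modulators judged by AC50.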

[2] = target: Cytochrome P450 1A2 (Homo sapiens) (UniProt P05177); test: p450-cyp1a2 (AID 410; calls by dose curve; also: potency is read from the fitted curve at half-maximal effect;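 as to activity change, negative = inhibition: -100% = full effect of reference inhibitor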)
Chain of Cytochrome P450 1A2 (Homo sapiens) (P05177 whole entry, looked up): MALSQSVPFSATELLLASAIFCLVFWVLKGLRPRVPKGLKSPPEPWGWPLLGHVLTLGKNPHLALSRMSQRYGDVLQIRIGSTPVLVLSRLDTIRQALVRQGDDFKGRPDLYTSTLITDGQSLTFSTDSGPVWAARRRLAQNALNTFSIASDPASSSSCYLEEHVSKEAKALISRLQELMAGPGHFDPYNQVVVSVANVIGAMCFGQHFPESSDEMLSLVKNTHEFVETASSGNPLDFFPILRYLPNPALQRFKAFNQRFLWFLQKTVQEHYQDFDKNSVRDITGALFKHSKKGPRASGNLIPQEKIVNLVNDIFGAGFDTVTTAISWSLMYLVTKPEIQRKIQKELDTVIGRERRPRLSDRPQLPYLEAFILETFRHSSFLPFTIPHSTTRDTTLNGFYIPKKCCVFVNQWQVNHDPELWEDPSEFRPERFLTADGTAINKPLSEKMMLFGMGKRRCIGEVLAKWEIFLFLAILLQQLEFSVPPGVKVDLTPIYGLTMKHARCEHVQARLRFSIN
How it was run: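 20nM CYP1A2 with 100uM Luciferin-ME (at Km) in 100mM KPO4; compound preincubated 10 min, NADPH regeneration added, 60 min at room temperature. Luciferin quantified by luminescence after detection reagent; normalized to 57 uM furafylline.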

[3] = NFAT Signaling Pathway (AID 444); settings: Jurkat NFAT-bla M1, carbachol, beta-lactamase ratio, 5 h; at 7.69 µM (top of the series) unless noted;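 also: carbachol stimulus at about its EC50 of 1 µM final; % is scaled to controls: 0 for no effect and ±100 for the full control effect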
How it was run: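 Jurkat cells with NFAT-driven β-lactamase reporter and co-expressed M1 receptor, stimulated with carbachol (final 1 uM, ~EC50), compound titration, 5 h at 37 °C. CCF4 loaded 1 h at RT; 460/530 nm ratio gave %activity and AC50.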

[4] = Stat Signaling Pathway (AID 446); settings: ME-180 (cervical carcinoma) SIE beta-lactamase reporter, IL-6 stimulated, 5 h; at 7.69 µM (top of the series) unless noted;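 also: ME-180 cervical cancer cells given 40 pM IL-6 alongside compound; SIE-controlled beta-lactamase reporter measured as 460/530 nm FRET emission ratio; % is scaled to controls: 0 for no effect and ±100 for the full control effect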
How it was run: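 IL-6/STAT signaling read in ME-180 cells via an SIE beta-lactamase reporter. Stimulus was 40 pM IL-6 (its AC50) for 5 hrs, so both activation and inhibition register.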

[5] = target: Glucocorticoid receptor (Homo sapiens) (UniProt P04150); test: GR-GFP Redistribution (AID 450;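 active = compounds whose dose series gives a full or clear partial fitted curve of increased nuclear translocation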; also: potency is read from the fitted curve at half-maximal effect); settings: U2OS GR-GFP nuclear translocation, laser cytometry, 2 h
Chain of Glucocorticoid receptor (Homo sapiens) (P04150 whole entry, looked up, the tested form may be a part): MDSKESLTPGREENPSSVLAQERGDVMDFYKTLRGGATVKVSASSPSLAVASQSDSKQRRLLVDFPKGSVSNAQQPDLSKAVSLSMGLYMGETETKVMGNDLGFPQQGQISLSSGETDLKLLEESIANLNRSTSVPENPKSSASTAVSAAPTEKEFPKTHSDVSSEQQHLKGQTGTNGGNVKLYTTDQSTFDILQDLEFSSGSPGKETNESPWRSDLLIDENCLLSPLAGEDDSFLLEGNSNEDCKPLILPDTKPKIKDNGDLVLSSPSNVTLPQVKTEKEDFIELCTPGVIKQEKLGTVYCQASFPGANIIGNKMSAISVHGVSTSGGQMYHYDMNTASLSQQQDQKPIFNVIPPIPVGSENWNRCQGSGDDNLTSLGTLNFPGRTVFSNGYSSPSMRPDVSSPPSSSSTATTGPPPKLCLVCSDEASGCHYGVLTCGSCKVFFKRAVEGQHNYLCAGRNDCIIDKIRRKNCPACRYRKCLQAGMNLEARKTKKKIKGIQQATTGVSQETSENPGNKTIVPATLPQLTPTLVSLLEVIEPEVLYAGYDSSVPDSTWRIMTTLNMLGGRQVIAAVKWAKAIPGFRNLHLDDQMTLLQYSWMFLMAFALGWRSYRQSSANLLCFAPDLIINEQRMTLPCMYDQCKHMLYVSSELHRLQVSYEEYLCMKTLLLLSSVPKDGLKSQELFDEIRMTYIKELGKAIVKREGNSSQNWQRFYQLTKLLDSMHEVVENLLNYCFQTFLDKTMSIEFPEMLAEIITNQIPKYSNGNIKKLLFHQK

[6] = target: Glucocorticoid receptor (Homo sapiens) (UniProt P04150); test: GR-EFC Redistribution (AID 451; calls by dose curve; also: potency is read from the fitted curve at half-maximal effect); settings: CHO-K1 GR-EFC translocation, beta-gal luminescence, 2 h
How it was run: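 CHO-K1 cells expressing nuclear EA and GR-ED fragments of b-gal; compounds titrated up to 46 uM final, 2 h at 37 C. GR nuclear translocation read as complemented b-gal luminescence after 1 h RT detection.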

[7] = target: Mitogen-activated protein kinase 10 (Mus musculus) (UniProt Q61831); test: JNK3 AlphaScreen Assay (AID 530);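 also: kinase came from lysate of stimulated human HepG2 cells; signal reports phosphorylation of biotinylated GST-cJun 1-79 at Ser73 with 10 µM ATP; % is scaled to controls: 0 for no effect and ±100 for the full control effect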
How it was run: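 Pre-activated (IL-1β/TNFα) JNK3 in HepG2 lysates phosphorylates biotin-GST-cJun(1-79), 10 uM ATP; anti-phospho-cJun(Ser73) AlphaScreen read at room temperature, pH 7.6 Tris buffer. Compounds pre-incubated 15 min as titrations.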

[8] = target: 3',5'-cyclic-AMP phosphodiesterase 4B (Homo sapiens) (UniProt Q07343); test: qHTS Assay for Inhibitors of PDE-IV (AID 607; active = well fitted activation curve with a large enough effect in the main read-out, with a control signal flat, not every such curve was filed as active; also: % of control where 0% means no effect)
Chain of 3',5'-cyclic-AMP phosphodiesterase 4B (Homo sapiens) (Q07343 whole entry, looked up): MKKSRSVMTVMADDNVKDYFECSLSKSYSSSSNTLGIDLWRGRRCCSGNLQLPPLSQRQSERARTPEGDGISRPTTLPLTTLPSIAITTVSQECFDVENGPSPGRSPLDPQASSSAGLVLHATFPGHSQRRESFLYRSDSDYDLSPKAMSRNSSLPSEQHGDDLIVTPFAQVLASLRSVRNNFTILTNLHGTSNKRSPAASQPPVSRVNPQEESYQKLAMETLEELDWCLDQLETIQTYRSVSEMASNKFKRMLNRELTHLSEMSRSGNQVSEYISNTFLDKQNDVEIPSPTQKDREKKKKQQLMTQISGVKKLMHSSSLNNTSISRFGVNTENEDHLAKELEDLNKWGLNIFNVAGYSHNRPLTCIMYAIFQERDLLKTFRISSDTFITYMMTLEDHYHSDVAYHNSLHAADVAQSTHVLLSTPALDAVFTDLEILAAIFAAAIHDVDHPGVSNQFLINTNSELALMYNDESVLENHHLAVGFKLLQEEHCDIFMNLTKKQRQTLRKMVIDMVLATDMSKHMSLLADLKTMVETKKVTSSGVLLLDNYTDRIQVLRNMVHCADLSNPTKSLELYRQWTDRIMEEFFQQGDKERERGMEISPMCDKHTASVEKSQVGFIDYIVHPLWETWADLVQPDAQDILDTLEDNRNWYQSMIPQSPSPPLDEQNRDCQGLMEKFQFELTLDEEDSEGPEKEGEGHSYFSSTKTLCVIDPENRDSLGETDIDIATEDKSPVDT
How it was run: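 Live HEK293 cells with a modified cyclic nucleotide-gated (CNG) channel report intracellular cAMP via membrane-potential dye fluorescence (ex 535/em 590 nm). Endogenous PDE-IV was targeted. Compounds were tested at up to 22.9 uM final; RO 20-1724 100 uM served as control.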

[9] = target: Cytochrome P450 2D6 (Homo sapiens) (UniProt P10635); test: qHTS Assay for Inhibitors and Substrates of Cytochrome P450 2D6 (AID 891; active = well fitted curve in the direction sought with a large enough effect; an effect the other way counts as inactive or inconclusive;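 also: luciferin methyl ether substrate demethylated by CYP2D6 with NADPH regeneration; % is scaled to controls: 0 for no effect and ±100 for the full control effect; nearly all actives have a fitted effect of over 60% in size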)
Chain of Cytochrome P450 2D6 (Homo sapiens) (P10635 whole entry, looked up): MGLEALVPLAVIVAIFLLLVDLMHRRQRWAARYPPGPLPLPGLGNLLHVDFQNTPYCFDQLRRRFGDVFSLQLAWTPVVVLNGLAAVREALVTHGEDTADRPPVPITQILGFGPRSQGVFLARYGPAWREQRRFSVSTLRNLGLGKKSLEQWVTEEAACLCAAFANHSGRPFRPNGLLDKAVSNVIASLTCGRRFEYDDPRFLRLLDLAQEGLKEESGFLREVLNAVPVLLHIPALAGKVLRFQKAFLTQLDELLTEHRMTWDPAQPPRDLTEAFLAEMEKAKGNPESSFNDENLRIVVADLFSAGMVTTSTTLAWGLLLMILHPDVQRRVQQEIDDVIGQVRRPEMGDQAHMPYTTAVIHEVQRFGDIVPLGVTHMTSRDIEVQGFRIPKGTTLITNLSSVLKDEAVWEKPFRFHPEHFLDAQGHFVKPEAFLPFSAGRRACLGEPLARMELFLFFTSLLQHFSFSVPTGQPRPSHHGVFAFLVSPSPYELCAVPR
How it was run: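 Human CYP2D6 (5 nM) with 30 uM Luciferin-ME EGE (at Km) in 100 mM KPO4, compound preincubated 10 min, then NADPH regeneration system for 60 min at room temperature. Luciferin read by luminescence; normalized to 1.43 uM quinidine.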

[10] = target: Cytochrome P450 2C19 (Homo sapiens) (UniProt P33261); test: qHTS Assay for Inhibitors and Substrates of Cytochrome P450 2C19 (AID 899; active = well fitted curve in the direction sought with a large enough effect; an effect the other way counts as inactive or inconclusive; also: nearly all actives have a fitted effect of over 60% in size; also: potency is read from the fitted curve at half-maximal effect)
Chain of Cytochrome P450 2C19 (Homo sapiens) (P33261 whole entry, looked up): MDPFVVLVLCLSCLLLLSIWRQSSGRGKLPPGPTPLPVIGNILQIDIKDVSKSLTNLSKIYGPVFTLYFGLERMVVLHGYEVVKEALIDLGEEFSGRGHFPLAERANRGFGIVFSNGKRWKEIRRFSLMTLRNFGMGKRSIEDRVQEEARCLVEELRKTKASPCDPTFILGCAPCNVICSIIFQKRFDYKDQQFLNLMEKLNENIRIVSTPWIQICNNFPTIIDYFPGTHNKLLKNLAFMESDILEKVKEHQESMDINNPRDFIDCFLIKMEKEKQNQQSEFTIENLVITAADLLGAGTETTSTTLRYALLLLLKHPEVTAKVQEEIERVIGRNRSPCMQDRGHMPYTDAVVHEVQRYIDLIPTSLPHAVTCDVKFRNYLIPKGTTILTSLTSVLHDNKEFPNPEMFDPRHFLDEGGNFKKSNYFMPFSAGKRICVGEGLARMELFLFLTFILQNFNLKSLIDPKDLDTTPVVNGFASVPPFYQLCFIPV
How it was run: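 5 nM human CYP2C19 with 10uM Luciferin-H EGE (at KM) in 50mM KPO4, compound preincubated 10 min at 37C, then NADPH regeneration for 60 min at 37C. Luciferin read by luminescence after detection reagent; normalized to 57uM ketoconazole as full inhibition.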

[11] = target: Cytochrome P450 3A4 (Homo sapiens) (UniProt P08684); test: qHTS Assay for Activators of Cytochrome P450 3A4 (AID 885; active = well fitted curve in the direction sought with a large enough effect; an effect the other way counts as inactive or inconclusive; also: nearly all actives have a fitted effect of over 65% in size)
Chain of Cytochrome P450 3A4 (Homo sapiens) (P08684 whole entry, looked up): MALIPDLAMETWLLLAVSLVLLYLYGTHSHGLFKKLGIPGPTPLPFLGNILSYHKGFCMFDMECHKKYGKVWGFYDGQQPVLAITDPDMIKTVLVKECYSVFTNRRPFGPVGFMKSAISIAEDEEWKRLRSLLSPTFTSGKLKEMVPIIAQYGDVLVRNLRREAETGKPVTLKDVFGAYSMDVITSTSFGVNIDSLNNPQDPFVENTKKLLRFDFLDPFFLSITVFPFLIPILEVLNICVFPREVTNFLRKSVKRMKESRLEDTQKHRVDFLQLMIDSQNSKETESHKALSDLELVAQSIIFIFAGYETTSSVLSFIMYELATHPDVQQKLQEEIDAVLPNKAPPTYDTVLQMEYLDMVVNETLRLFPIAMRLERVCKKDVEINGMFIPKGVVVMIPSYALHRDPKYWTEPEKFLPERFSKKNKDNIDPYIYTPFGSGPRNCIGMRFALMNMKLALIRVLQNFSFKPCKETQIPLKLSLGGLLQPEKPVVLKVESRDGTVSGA
How it was run: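 Quantitative HTS format: compounds preincubated with 20nM human CYP3A4 and Luciferin-PPXE substrate at KM, reaction started by NADPH regeneration, stopped after 60 min, luciferase luminescence read 20 min later.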

C[C@]12C=CC(=O)C=C1CC[C@@H]1[C@H]3C[C@@H](O)[C@](O)(C(=O)CO)[C@]3(C)C[C@H](O)[C@]12F
inactive: activity change, negative = inhibition [1] -12.2% [at 38 µM] | Potency [2] | activity change, negative = inhibition [3] -3.19% [at 38 µM] | activity, negative = inhibition [4] -15.9% [at 38 µM] | Potency [7] | Potency [8] | Potency [9]
active: Potency [5] 0.223 µM | Potency [6] 0.273 µM

CCN1/C(=C\C(C)=O)Sc2ccc(OC)cc21
active: Potency [2] 0.631 µM
inactive: activity change, negative = inhibition [1] -18.4% [at 38 µM] | activity change, negative = inhibition [3] 10.3% [at 38 µM] | activity, negative = inhibition [4] 2.84% [at 38 µM] | Potency [5] > 46 µM | Potency [6] > 46 µM | Potency [7] | Potency [8] | Potency [9] | Potency [10]

CC[C@H](C)C(=O)O[C@@H]1CCC=C2C=C[C@H](C)[C@@H](CC[C@H]3C[C@@H](O)CC(=O)O3)[C@H]21
inactive: activity change, negative = inhibition [1] -28.7% [at 38 µM] | Potency [2] | activity change, negative = inhibition [3] 6.96% [at 38 µM] | activity, negative = inhibition [4] 10.1% [at 38 µM] | Potency [5] > 46 µM | Potency [6] > 46 µM | Potency [7] | Potency [8] | Potency [9] | Potency [10]

CN(Cc1cc(C(C)(C)C)cc(Br)c1O)Cc1cc(C(C)(C)C)cc(Br)c1O
inactive: activity change, negative = inhibition [1] -2.5% | activity change, negative = inhibition [3] 11.8% | activity, negative = inhibition [4] 7.17% | Potency [5] > 46 µM | Potency [6] > 9.22 µM | Potency [7] | Potency [8]
active: Potency [2] 3.16 µM | Potency [10] 3.16 µM

COc1ncc2nc(-c3cc(F)cc(F)c3)c(=O)n(C3CC3)c2n1
inactive: activity change, negative = inhibition [1] 5.87% | activity change, negative = inhibition [3] -2% | activity, negative = inhibition [4] -19.2% | Potency [5] > 9.22 µM | Potency [6] > 46 µM | Potency [7] | Potency [8] | Potency [11]
active: Potency [2] 1.58 µM

C[C@]1(c2ccccc2)O[C@@H]2C[C@@H]3[C@@H]4CCC5=CC(=O)C=C[C@@]5(C)[C@]4(F)[C@H](O)C[C@]3(C)[C@@]2(C(=O)CO)O1
inactive: activity change, negative = inhibition [1] 7.91% | activity change, negative = inhibition [2] -16.4% [at 2.29 µM] | activity change, negative = inhibition [3] -6.34% | activity, negative = inhibition [4] -4.73% | Potency [7] | Potency [8] | Potency [11]
active: Potency [5] < 2.95e-05 µM | Potency [6] 0.00231 µM

O=c1[nH]c2[nH]c(=S)[nH]c(=S)c2[nH]1
active: Potency [2] 3.98 µM | Potency [10] 0.631 µM
inactive: activity change, negative = inhibition [1] -13.3% | activity change, negative = inhibition [3] -1.66% | activity, negative = inhibition [4] 15.5% | Potency [5] > 46 µM | Potency [6] > 9.22 µM | Potency [7] | Potency [8]
